Screening results (PubChem BioAssay)
Sampled rows, rich in hits. Any-hit rate of the full collection: about 2.4%.
D2 PAM-1: human D2 receptor positive allosteric modulation. P14416. potentiation, % (test concentration not listed). DiscoveRx D2 beta-arrestin cells, luminescence, 90 min; 100% = 57 uM dopamine signal. 0.23% of 360,000 active. AID 624464; in the data active = potentiation above about 50%
Target sequence (P14416 whole entry, looked up): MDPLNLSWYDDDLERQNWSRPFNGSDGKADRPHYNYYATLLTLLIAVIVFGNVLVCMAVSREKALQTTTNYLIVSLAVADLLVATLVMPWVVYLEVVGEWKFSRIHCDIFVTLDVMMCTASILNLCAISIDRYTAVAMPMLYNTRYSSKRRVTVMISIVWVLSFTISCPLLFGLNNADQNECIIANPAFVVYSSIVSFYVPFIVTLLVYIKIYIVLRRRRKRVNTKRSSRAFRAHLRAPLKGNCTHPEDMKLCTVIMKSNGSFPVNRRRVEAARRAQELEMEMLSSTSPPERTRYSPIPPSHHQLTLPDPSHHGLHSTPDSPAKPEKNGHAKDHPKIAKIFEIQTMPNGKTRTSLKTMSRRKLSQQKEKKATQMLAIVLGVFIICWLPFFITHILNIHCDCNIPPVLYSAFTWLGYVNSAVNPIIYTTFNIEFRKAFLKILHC
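PathHunter beta-arrestin assay in DiscoveRx D2 cells. Compounds were added with an EC20 of dopamine (50 nM final) for 90 min at 37 deg C. Luminescence was read 1 h after detection reagent, with 57 uM dopamine as the EC100 control.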
D2 PAM-2: positively modulates the human D2 dopamine receptor allosterically; HEK293 T-REx D2, calcium flux, EC20 dopamine potentiation; potentiation, % at 10 µM; 0.34% of 340,000 active; P14416;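 active = potentiation over 3 SD above the plate norm, cut at about 30% in these data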; note: 0% is about no effect
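Tetracycline-induced Hek293 Trex D2 cells, force-coupled to calcium, loaded with no-wash calcium dye. Compound added with 180 s kinetic read for agonism, then EC20 dopamine and a further 180 s read for potentiation.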
D2 antag: antagonizes the human D2 dopamine receptor; HEK293 TREx D2 cells, calcium flux, dopamine EC80; inhibition, % at 10 µM; 2% of 340,000 active; in the data active = inhibition above about 30%; inactive = below that, where a call was filed; note: 0% is about no effect
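Compounds are added to dye-loaded, induced HEK293 T-REx cells coupled to calcium release via D2; after a 3 min kinetic read an EC80 dopamine stimulus is given and fluorescence is recorded for 3 more min.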
D2 ag-1: activates the human D2 dopamine receptor; P14416; DiscoveRx PathHunter D2 beta-arrestin, luminescence, 90 min; 100% = 57 uM dopamine signal; activation, % (concentration not given with the values); 0.084% of 360,000 active; in the data active = activation above about 40%
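Agonist mode: compounds alone added to overnight-plated D2 PathHunter cells for 90 min at 37 C, with 57 uM final dopamine (EC100) defining full response. Beta-arrestin recruitment detected by chemiluminescent reagent, read after 1 h at ambient temperature.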
D2 ag-2: activates the human D2 dopamine receptor. 0.53% of 340,000 active. activation, % at 2 µM. HEK293 T-REx D2 cells, calcium flux agonist mode. P14416;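 active = activation over 3 SD above normal in the single-dose calcium agonist read, cut at about 30% in these data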; note: 0% is about no effect
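Agonism is scored from calcium flux in a force-coupled, inducible HEK293 cell line expressing D2, read kinetically for 180 s after compound addition against dopamine controls.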
The depositor's hits bear a star; ? = inconclusive; . = not tested or not shown.

SMILES	D2 PAM-1	D2 PAM-2	D2 antag	D2 ag-1	D2 ag-2
COc1cccc(C2CC(=O)N(c3ccc(F)cc3)C3=C2C(=O)OC3)c1OC (centres undefined)	.	14.7	.	.	-0.5
COc1ccc(-c2noc(-c3ccccc3C(=O)NCc3ccco3)n2)cc1	-20.1	-4.1	3.8	-7.6	0.3
C/C(Cc1ccccc1)=N\NC(=O)CNC(=O)COc1ccccc1	1.4	-0.5	24.8	0.1	0.5
O=C(O)c1cc2cc(S(=O)(=O)O)ccc2cc1O	10.6	.	.	0.4	.
COCCOC(=O)c1c(C)n(S(=O)(=O)c2ccc(C)cc2)c2ccc(NS(=O)(=O)c3ccc(C)cc3)cc12	.	11.4	.	.	-0.3
CC1CN(c2ncnc3c2cnn3-c2ccc(Cl)cc2)CC(C)O1 (centres undefined)	0.2	21.7	31.2*	-0.2	-1.0
CN(C)S(=O)(=O)c1ccc(Cl)c(NC(=O)CN2CCCCCC2)c1	-22.5	-29.6	34.0*	-2.6	-2.9
O=C(Nc1nc(-c2ccc(S(=O)(=O)N3CCOCC3)cc2)cs1)c1ccccc1	?	32.6*	0.8	1.3	-1.1
CCOC(=O)c1ccc(NC(=O)N2CCN(C3CCCCC3)CC2)cc1	-15.3	-2.7	34.4*	-0.7	-0.8
NC(=O)c1ccc(NC(=O)CN2CCOCC2)cc1	-13.0	-4.8	-5.8	0.2	0.2
COc1ccc(-n2nc([N+](=O)[O-])c(=NCCCN3CCCC3=O)n2O)cc1	22.7	-3.6	7.3	9.8	-0.5
Cc1ccc(S(=O)(=O)Cc2ccc(C(=O)NCCCN3CCCC3=O)o2)cc1	1.1	-3.1	34.0*	-3.3	0.9
CC(C)CN1C(=O)c2ccc(C(=O)NCc3ccccn3)cc2C1=O	-5.9	0.3	3.9	-2.4	0.7
CCCOc1ccccc1C(=O)Nc1ccc(-c2nc3ccc(C)cc3s2)cc1	.	.	.	.	0.8
O=C(CNC(=O)c1cccc(-n2cnnn2)c1)Nc1ccc(F)c(F)c1	-2.0	-20.3	37.8*	-2.2	-0.1
COc1ccccc1NC(=S)NC(=O)Cc1ccc(Cl)cc1	2.5	-14.1	52.3*	-5.4	9.2
CCN(CC)CCN(Cc1cc2cc3c(cc2[nH]c1=O)OCCO3)C(=S)NCC1CCCO1 (centres undefined)	-4.6	-6.2	-14.4	-1.8	2.4
CCN(CC)C(=O)/C(=C\c1ccncc1)NC(=O)c1ccccc1	-4.5	-6.3	-0.1	-1.8	2.1
Cc1ccc(/C=C/C(=O)OCC(=O)NCc2ccccc2)o1	6.5	-4.2	-5.5	-3.6	-0.5
Cc1ccc(C)c(OCC(O)CN2CCN(CCN3C(=O)c4cccc5cccc(c45)C3=O)CC2)c1 (centres undefined)	-34.9	-24.4	-23.6	-2.3	-1.6
O=C(Nc1cccc(/C=C/c2ccccn2)c1)c1ccc(-n2cncn2)c([N+](=O)[O-])c1	62.8*	-13.6	20.5	7.3	-0.3
COC(=O)c1ccc(CSc2c(C(C)C)cnc3c2c(=O)n(C)c(=O)n3C)cc1	.	2.5	.	.	0.2
O=C(ONC1=NCCCCC1)c1c(F)cccc1F	65.1*	1.0	12.8	?	-0.1
Oc1c(Cl)cc(Cl)c2c1NCCC2	16.9	0.7	39.2*	?	0.5
CCCCNCC1CCCO1 (centres undefined)	-6.5	-20.6	69.6*	-2.6	0.4
SMILES	D2 PAM-1	D2 PAM-2	D2 antag	D2 ag-1	D2 ag-2
N#Cc1c(-c2ccc(F)cc2)noc1N	96.1*	-0.2	-4.2	?	0.8
COc1ccccc1NC(=O)CSc1nc(-c2ccc(C(C)(C)C)cc2)c(C#N)c(=O)[nH]1	.	-1.1	.	.	-0.7
COc1ccc(Nc2cc(C)c3cc(NC(=O)COc4cccc(C)c4)ccc3n2)cc1	.	0.2	.	.	1.4
CC1CCCN(CCCOc2ccccc2-c2ccccc2)C1 (centres undefined)	-20.6	-27.7	73.4*	-1.8	-1.3
CC1CN(CCOc2ccccc2-c2ccccc2)CC(C)O1 (centres undefined)	-25.2	-17.5	71.1*	-6.0	0.0
CCC1(NC(C)=O)CC2CC1CC2NC(C)=O (centres undefined)	-1.4	-19.4	38.5*	-3.7	0.1
COC(=O)CSc1nnc(-c2ccc(S(=O)(=O)NCc3ccccc3Cl)cc2)o1	29.4	9.7	33.3*	2.7	0.3
COc1cc2[nH]c(=S)nc(NCc3ccc(C)cc3)c2cc1OC	-10.8	-4.8	40.6*	1.3	-0.1
CCc1ccccc1N(C)C(=O)C1CCCN(c2ncnc3c2nc2n3CCCCC2)C1 (centres undefined)	.	-4.9	.	.	-1.4
N#C/C(=C\C=C\c1ccccc1)C(=O)NCc1ccco1	5.4	-5.4	36.9*	-2.0	-1.3
COc1ccc(-c2nc3scc(CCNS(=O)(=O)c4ccc5c(c4)OCCO5)n3n2)cc1	.	17.5	.	.	0.2
Cn1c(=O)c(C(=O)COC(=O)c2cc(-c3ccccc3)nc3ccccc23)c(N)n(Cc2ccccc2)c1=O	.	-5.5	30.6*	.	2.9
CCn1cc(S(=O)(=O)c2cc(C)cc(C)c2)c(=O)c2cc(F)c(N3CCN(c4ccccc4)CC3)cc21	.	-7.2	.	.	0.3
Cc1ccc(NC(=O)c2c3c(nc4ccccc24)C(=O)N(C2CCCCC2)C3)cc1F	.	-2.8	.	.	0.4
Cc1ccc(C)c(NC(=O)CCCN2C(=O)C(c3ccccc3)Oc3cccnc32)c1 (centres undefined)	.	2.5	.	.	0.6
CCC(Sc1nccn1C)C(=O)Nc1ccc(Cl)cn1 (centres undefined)	-12.5	-23.2	3.7	-0.9	0.1
COc1cccc(OC)c1C(=O)OCC(=O)N1CCC(Cc2ccccc2)CC1	-3.2	.	.	-0.4	.
COc1ccc(NC(=O)CN2CCN(C(=O)c3ccco3)CC2)c(OC)c1	3.8	-8.6	-8.9	10.0	39.0*
OC1CCCCC1Sc1nc2ccccc2s1 (centres undefined)	-2.0	-11.5	40.1*	-1.8	0.0
COc1cccc(CNc2ncnc3c2nnn3C)c1	.	-1.5	.	.	0.8
